# Data reported in the supplement of paper PMC10849652.
# Of roughly 7,900 targets only a part is listed; those with a hit were picked by preference. About 0.6% of all pairs of compound and target were hits. Values without a mark were called inactive.
# Key:
# Assay in all cases: log2 fold change, soluble protein after heating vs DMSO (PISA); higher = thermal stabilisation; K562 cells, 10 uM, 30 min; active = over 0.2 and 3.5 SD of the protein, either way, in both replicates (recomputed)
# bafetinib = compound: Cc1ccc(NC(=O)c2ccc(CN3CC[C@H](N(C)C)C3)c(C(F)(F)F)c2)cc1Nc1nccc(-c2cncnc2)n1 [bafetinib]
# Outline: (§1)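 K562 cells at 2×10^6 cells/mL were treated for 30 min with 10 μM compound, and aliquots were heated for 3 min over 48°C-58°C before pooling. Extraction used PBS with 0.5% NP-40 at 4°C, and soluble protein was the supernatant after 21,000xg for 90 min, measured by TMTpro 16plex LC-MS/MS with channel sums equalised. Thermal stability values, relative to control samples and from duplicates, are log2 fold changes.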
# [1] = compound: Cc1cccc(CC(=O)N2CCc3c2ccc(-c2cn(C)c4ncnc(N)c24)c3F)n1
# Outline: as §1
# nilotinib = compound: Cc1cn(-c2cc(NC(=O)c3ccc(C)c(Nc4nccc(-c5cccnc5)n4)c3)cc(C(F)(F)F)c2)cn1 [nilotinib]
# Outline: as §1
# [2] = compound: Cc1nc(Nc2n[nH]c3c2CN(C(=O)N[C@H](CN(C)C)c2ccccc2)C3(C)C)c2sccc2n1
# Outline: as §1
# dasatinib = compound: Cc1nc(Nc2ncc(C(=O)Nc3c(C)cccc3Cl)s2)cc(N2CCN(CCO)CC2)n1 [dasatinib]
# Outline: as §1
# [3] = compound: Cc1ncc(-c2ccnc(Nc3ccc(S(C)(=O)=O)cc3)n2)n1C(C)C
# Outline: as §1
# [4] = compound: Cn1cc(-c2ccc3c(c2)CCN3C(=O)Cc2cccc(C(F)(F)F)c2)c2c(N)ncnc21
# Outline: as §1
# [5] = compound: Cn1cc(-c2ccc3nnc(C(F)(F)c4ccc5ncccc5c4)n3n2)cn1
# Outline: as §1
# tipifarnib = compound: Cn1cncc1[C@@](N)(c1ccc(Cl)cc1)c1ccc2c(c1)c(-c1cccc(Cl)c1)cc(=O)n2C [tipifarnib]
# Outline: as §1
# mubritinib = compound: FC(F)(F)c1ccc(/C=C/c2nc(COc3ccc(CCCCn4ccnn4)cc3)co2)cc1 [mubritinib]
# Outline: as §1
# [6] = compound: NC(=O)Nc1cc(-c2cccc(F)c2)sc1C(=O)N[C@H]1CCCNC1
# Outline: as §1
# [7] = compound: NC(=O)c1cnc(N[C@@H]2CCCC[C@@H]2N)nc1Nc1cccc(-n2nccn2)c1
# Outline: as §1
# [8] = compound: NC1(c2ccc(-c3nc4ccn5c(=O)[nH]nc5c4cc3-c3ccccc3)cc2)CCC1
# Outline: as §1
# [9] = compound: NCC(=O)Nc1ccc(-n2nc(C(F)(F)F)cc2-c2ccc3c(ccc4ccccc43)c2)cc1
# Outline: as §1
# entinostat = compound: Nc1ccccc1NC(=O)c1ccc(CNC(=O)OCc2cccnc2)cc1 [entinostat]
# Outline: as §1
# vorinostat = compound: O=C(CCCCCCC(=O)Nc1ccccc1)NO [vorinostat]
# Outline: as §1
# citarinostat = compound: O=C(CCCCCCNC(=O)c1cnc(N(c2ccccc2)c2ccccc2Cl)nc1)NO [citarinostat]
# Outline: as §1
# silmitasertib = compound: O=C(O)c1ccc2c(c1)nc(Nc1cccc(Cl)c1)c1ccncc12 [silmitasertib]
# Outline: as §1
# [10] = compound: O=C1NC(=O)C(c2cnc3ccccn23)=C1c1cn2c3c(cc(F)cc13)CN(C(=O)N1CCCCC1)CC2
# Outline: as §1
# [11] = compound: c1cc(OCCN2CCCCC2)cc(-c2n[nH]c3ccc(-c4nnc[nH]4)cc23)c1
# Outline: as §1
# Sequence of UniProt Q9UQ35 (Q9UQ35 whole entry, looked up): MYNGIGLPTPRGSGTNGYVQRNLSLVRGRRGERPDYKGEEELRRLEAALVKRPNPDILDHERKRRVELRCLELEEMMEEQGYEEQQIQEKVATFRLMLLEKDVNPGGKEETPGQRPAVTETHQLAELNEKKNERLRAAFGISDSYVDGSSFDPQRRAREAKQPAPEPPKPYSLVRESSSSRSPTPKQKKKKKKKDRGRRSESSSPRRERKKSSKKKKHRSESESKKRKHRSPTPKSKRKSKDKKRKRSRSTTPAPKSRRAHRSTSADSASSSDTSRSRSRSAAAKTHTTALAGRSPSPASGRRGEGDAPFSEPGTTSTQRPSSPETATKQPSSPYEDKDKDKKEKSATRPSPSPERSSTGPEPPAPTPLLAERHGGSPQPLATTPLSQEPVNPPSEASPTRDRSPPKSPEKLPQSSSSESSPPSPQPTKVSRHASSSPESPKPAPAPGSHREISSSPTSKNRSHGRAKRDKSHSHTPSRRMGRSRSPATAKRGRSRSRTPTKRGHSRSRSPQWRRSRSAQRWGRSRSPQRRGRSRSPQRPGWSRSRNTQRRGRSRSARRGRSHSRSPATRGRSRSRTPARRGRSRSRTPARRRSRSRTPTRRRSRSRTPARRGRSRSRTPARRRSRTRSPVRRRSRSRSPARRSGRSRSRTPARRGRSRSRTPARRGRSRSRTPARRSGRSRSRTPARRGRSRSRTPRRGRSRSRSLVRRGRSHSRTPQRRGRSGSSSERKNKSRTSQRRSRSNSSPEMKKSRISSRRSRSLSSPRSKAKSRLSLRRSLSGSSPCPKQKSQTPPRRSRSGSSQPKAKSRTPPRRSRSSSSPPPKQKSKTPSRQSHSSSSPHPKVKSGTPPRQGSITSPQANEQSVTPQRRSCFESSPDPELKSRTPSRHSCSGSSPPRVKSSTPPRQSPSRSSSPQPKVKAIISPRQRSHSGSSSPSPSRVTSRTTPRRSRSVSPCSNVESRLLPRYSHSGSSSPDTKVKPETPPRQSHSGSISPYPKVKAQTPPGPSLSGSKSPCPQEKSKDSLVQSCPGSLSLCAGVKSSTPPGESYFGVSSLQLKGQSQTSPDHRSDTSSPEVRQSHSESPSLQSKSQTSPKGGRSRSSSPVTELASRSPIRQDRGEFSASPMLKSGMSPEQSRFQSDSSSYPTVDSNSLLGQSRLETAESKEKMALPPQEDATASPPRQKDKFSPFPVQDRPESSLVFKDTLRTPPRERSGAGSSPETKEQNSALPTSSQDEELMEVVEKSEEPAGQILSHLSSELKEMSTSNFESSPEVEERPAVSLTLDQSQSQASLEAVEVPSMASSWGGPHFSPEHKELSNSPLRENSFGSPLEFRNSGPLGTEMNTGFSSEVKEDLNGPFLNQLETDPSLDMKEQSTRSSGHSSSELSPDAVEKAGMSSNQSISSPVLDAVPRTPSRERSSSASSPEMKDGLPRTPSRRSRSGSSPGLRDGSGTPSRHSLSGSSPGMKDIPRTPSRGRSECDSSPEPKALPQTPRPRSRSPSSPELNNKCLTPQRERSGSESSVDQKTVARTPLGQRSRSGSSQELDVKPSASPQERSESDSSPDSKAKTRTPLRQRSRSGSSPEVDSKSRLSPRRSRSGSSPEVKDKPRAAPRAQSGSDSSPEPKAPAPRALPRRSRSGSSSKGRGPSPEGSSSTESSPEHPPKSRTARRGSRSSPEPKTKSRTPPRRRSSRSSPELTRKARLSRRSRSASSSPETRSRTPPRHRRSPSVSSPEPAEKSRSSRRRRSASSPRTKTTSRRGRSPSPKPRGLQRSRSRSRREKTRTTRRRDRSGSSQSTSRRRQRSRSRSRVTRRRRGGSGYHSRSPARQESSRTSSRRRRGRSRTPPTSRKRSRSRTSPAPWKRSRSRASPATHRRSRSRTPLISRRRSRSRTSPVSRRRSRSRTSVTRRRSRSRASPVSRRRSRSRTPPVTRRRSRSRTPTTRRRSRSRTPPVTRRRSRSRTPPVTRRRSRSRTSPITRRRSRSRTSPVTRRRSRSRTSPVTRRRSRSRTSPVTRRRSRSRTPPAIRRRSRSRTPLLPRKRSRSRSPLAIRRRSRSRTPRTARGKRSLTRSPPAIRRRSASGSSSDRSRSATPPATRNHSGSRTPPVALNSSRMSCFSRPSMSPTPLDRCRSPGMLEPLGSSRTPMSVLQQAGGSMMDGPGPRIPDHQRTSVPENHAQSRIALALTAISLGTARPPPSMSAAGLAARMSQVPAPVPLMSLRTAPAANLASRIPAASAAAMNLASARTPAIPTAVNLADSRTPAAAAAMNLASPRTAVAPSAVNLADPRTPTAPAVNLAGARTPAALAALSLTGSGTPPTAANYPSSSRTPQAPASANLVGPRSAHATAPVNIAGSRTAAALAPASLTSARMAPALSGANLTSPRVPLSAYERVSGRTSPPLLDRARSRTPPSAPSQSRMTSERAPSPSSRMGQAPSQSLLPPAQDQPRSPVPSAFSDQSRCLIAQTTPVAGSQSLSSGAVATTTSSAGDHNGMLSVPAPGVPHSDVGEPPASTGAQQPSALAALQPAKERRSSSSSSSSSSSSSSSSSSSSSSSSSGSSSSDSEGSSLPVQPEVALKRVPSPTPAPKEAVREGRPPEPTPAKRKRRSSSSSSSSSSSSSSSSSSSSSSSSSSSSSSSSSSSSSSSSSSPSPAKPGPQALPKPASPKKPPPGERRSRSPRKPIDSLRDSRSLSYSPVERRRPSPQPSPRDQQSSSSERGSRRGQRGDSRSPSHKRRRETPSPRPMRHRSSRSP
# Sequence of UniProt P35270 (P35270 whole entry, looked up): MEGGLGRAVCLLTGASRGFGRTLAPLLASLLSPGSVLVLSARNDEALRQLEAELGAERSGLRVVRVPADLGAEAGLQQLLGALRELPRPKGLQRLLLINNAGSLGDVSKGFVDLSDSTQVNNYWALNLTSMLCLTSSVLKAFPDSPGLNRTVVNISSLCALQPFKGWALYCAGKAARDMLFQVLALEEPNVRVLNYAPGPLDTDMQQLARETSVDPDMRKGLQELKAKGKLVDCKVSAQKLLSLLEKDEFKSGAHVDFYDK
# Sequence of UniProt Q9UKI8 (Q9UKI8 whole entry, looked up): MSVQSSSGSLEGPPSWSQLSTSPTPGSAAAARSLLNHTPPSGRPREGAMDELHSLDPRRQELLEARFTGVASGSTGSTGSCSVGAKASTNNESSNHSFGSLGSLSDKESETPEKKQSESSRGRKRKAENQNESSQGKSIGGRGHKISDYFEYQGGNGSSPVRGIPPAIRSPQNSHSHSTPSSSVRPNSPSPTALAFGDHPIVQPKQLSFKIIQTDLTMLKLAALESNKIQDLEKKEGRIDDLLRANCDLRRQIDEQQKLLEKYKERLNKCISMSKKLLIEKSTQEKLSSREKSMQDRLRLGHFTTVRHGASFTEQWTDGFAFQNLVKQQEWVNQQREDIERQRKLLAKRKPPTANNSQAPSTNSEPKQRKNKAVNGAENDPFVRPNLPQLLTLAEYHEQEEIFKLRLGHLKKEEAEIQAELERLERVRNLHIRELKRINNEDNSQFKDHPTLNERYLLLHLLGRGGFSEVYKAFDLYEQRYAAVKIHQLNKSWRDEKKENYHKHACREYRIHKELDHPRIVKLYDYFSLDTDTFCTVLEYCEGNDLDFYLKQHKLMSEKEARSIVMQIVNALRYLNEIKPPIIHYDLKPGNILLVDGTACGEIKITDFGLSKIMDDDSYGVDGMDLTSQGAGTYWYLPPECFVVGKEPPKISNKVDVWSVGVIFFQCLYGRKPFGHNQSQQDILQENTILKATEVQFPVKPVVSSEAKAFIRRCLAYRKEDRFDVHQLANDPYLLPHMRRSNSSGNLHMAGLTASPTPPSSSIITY
# Sequence of UniProt P53597 (P53597 whole entry, looked up): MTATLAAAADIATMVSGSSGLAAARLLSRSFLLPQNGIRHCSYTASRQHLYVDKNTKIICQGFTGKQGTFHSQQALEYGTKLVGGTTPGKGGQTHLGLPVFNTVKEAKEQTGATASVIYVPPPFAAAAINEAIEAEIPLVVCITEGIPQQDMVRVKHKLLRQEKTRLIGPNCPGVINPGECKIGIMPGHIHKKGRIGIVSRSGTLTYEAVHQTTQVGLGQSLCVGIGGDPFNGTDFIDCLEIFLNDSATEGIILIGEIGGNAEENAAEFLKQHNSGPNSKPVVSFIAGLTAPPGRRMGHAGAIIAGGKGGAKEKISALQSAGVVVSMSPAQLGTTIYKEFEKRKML
# Sequence of UniProt Q01085 (Q01085 whole entry, looked up): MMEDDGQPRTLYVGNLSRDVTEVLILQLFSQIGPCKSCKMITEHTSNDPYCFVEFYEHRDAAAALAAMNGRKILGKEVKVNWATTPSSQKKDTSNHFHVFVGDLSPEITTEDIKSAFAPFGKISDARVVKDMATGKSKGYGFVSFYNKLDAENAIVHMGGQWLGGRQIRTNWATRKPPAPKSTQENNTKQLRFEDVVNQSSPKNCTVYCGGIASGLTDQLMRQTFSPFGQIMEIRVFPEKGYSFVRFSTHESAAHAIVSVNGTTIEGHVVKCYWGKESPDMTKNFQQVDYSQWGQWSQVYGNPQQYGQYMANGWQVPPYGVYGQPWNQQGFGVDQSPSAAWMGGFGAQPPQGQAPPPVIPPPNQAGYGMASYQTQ
# Sequence of UniProt Q9P2R7 (Q9P2R7 whole entry, looked up): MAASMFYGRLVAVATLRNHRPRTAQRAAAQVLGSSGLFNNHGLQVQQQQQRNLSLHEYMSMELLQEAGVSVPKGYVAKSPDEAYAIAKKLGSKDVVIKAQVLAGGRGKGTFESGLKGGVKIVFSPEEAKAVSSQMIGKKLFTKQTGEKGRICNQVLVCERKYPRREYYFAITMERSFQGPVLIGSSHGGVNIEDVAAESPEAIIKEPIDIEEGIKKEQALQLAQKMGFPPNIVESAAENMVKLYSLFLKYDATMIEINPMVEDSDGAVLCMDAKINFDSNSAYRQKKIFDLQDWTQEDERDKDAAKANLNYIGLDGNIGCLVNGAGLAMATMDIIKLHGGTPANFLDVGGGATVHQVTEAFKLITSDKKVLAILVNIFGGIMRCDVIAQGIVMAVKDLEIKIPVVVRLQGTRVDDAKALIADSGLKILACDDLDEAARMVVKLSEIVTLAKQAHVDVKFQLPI
# Sequence of UniProt Q8N5G0 (Q8N5G0 whole entry, looked up): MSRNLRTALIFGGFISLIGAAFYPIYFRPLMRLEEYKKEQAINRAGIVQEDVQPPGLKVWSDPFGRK
Target,log2 fold change (bafetinib),log2 fold change [1],log2 fold change (nilotinib),log2 fold change [2],log2 fold change (dasatinib),log2 fold change [3],log2 fold change [4],log2 fold change [5],log2 fold change (tipifarnib),log2 fold change (mubritinib),log2 fold change [6],log2 fold change [7],log2 fold change [8],log2 fold change [9],log2 fold change (entinostat),log2 fold change (vorinostat),log2 fold change (citarinostat),log2 fold change (silmitasertib),log2 fold change [10],log2 fold change [11]
SRRM2 (UniProt Q9UQ35),0.068,0.044,0.02,-0.936 (active),0.079,-0.261,0.048,0.022,0.077,0.035,-0.004,-0.055,0.005,-0.036,0.025,0.226,0.071,-0.141,-0.225,-0.25
TAF9 (UniProt Q16594),-0.076,-0.026,0.061,-0.031,0.146,-0.086,-0.12,-0.011,0.077,-0.005,-0.352,-0.026,0.037,0,-0.567 (active),0.002,-0.043,-0.039,-0.022,0.055
STAT6 (UniProt P42226),0.027,0.502 (active),-0.082,-0.181,-0.115,0.155,-0.099,-0.042,-0.164,0.179,-0.07,-0.065,-0.041,-0.268,0.044,0.108,0.061,0.041,-0.047,0.03
SMIM20 isoform 2 (UniProt Q8N5G0),-0.011,-0.011,-0.037,-0.001,0.012,-0.102,0.05,0.156,0.017,0.009,-0.056,-0.032,0,0.002,0.031,0.057,-0.004,-0.01,-0.154,-0.049
SNUPN (UniProt O95149),-0.031,0.006,-0.025,-0.009,-0.051,0.018,0.013,-0.054,0.003,0.06,-0.031,-0.06,-0.095,-0.063,0.06,0.027,-0.082,0.027,-0.077,0.071
TIAL1 isoform 2 (UniProt Q01085),-0.072,-0.028,-0.023,0.036,-0.021,0.074,0.009,-0.001,0.015,0.013,-0.014,-0.026,-0.05,-0.048,-0.005,0.025,-0.002,-0.003,0.003,-0.036
TLK1 (UniProt Q9UKI8),-0.071,0,-0.073,-0.399 (active),-0.028,0.007,0.06,0.026,0.01,0.011,-0.062,-0.074,-0.063,-0.034,0.042,0.027,0.049,-0.002,0.002,-0.074
TECR (UniProt Q9NZ01),-0.133,0.057,-0.123,-0.035,-0.109,0.021,-0.006,-0.012,-0.135,0.016,0,-0.071,-0.087,-0.048,0.042,0.064,0.07,0.025,-0.07,-0.056
SLC7A6OS (UniProt Q96CW6),-0.062,0.15,-0.019,-0.035,0.004,-0.031,0.026,-0.13,0.06,0.058,-0.023,-0.085,-0.079,0.042,-0.043,0.056,0.098,0.06,-0.036,-0.037
SYF2 (UniProt O95926),-0.198,0.021,-0.017,0.25,0.119,0.308,-0.193,-0.021,0.027,-0.002,0.099,0.089,-0.032,0.101,-0.022,-0.11,-0.069,0.016,0.14,-0.153
STK25 (UniProt O00506),-0.015,-0.055,-0.083,0.257 (active),-0.133,-0.033,0.008,0.007,0.042,-0.013,-0.029,-0.06,-0.136,-0.08,-0.016,0.042,-0.026,0.078,-0.064,-0.034
SLC25A39 (UniProt Q9BZJ4),-0.182,-0.397,-0.136,-0.119,-0.035,0.035,0.081,0.092,0.009,0.104,0.059,-0.183,-0.345,-0.105,0.061,-0.05,-0.015,0.023,0.073,0.223
SLC27A2 (UniProt O14975),0.044,0.005,0.179,-0.104,-0.106,0.025,0.054,0.073,0.187,-0.001,-0.068,-0.091,0.007,-0.047,-0.023,-0.053,0.059,0.083,0.247,-0.035
TBC1D24 (UniProt Q9ULP9),-0.007,0.049,-0.069,-0.318 (active),-0.15,-0.219,0.098,-0.045,-0.106,0.097,0.047,-0.038,-0.091,-0.002,0.029,0.291,0.016,-0.135,-0.082,-0.096
STX17 (UniProt P56962),-0.049,-0.028,0.028,-0.057,-0.027,-0.051,0.071,0.002,-0.012,0.074,0.027,-0.073,-0.096,0.126,-0.001,-0.02,0.254,0.087,-0.026,-0.059
SUCLG1 (UniProt P53597),-0.065,-0.01,-0.077,0.029,-0.025,-0.008,0.027,0.078,-0.008,-0.273 (active),-0.037,-0.077,-0.106,-0.059,0.012,0,0.043,-0.037,-0.073,-0.049
TGFBRAP1 (UniProt Q8WUH2),-0.05,0.482 (active),-0.122,-0.125,-0.153,0.091,-0.151,-0.16,0.032,0.053,0.065,-0.03,-0.209,-0.006,-0.013,0.256,-0.367,0.056,0.069,0.013
SRSF9 (UniProt Q13242),0.166,-0.02,0.014,0.05,0.422,0.001,-0.377,-0.129,0.298,-0.189,0.079,0.17,0.398,0.171,-0.072,0.029,-0.114,0.195,0.245,-0.237
SPR (UniProt P35270),-0.062,-0.102,-0.04,-0.012,0.467 (active),-0.029,0.144,0.298,0.499 (active),-0.083,0.006,0.13,0.491 (active),-0.002,-0.049,-0.154,-0.041,0.004,0.176,0.066
SPTBN4 (UniProt Q9H254),-0.036,-0.044,-0.167,0.027,0.017,-0.04,-0.014,0.03,-0.09,0.066,0,-0.09,-0.095,0.033,0.014,0.026,0.05,0.062,0.129,-0.013
TIMM10 (UniProt P62072),-0.081,0.027,0.014,0.005,0.114,-0.027,-0.05,0.153,0.048,-0.024,-0.004,0.042,-0.027,-0.077,0.058,-0.048,-0.012,0.009,-0.04,-0.043
SUCLA2 (UniProt Q9P2R7),0,-0.065,-0.098,0.057,-0.149,-0.04,0.005,0.038,-0.01,-0.697 (active),-0.021,-0.058,-0.128,-0.077,0.014,0.107,0.068,-0.039,-0.028,-0.046
TJP2 isoform 7 (UniProt Q9UDY2),0.05,0.149,0.014,-0.207,-0.191,-0.025,0.009,0.014,-0.094,0.002,-0.129,-0.007,-0.171,-0.051,0.014,0.161,0.039,-0.061,0.025,-0.167
